For 6 sequences, binding signal results are on record in PMC11574364.

Among the targets are RBMXL3 (Homo sapiens, UniProt Q8N7X1); ROD1(3-4) (Homo sapiens, UniProt O95758); snRNP 70 (Homo sapiens, UniProt P08621); SRRP35 (Homo sapiens, UniProt Q8WXF0); RDBP (Homo sapiens, UniProt P18615).
Assay in all cases: protein domain microarray probed with biotinylated miRNA; Domain array: 20 mM Tris-HCl pH 7.4, 200 mM KCl, 0.2 mM EDTA, 0.05% NP40, 2 ug/ul heparin, overnight 4 C. ORF array: PBS pH 7.0 with RNase inhibitor, 100 ng RNA; high values mean tight binding
What all share (settings): ssRNA

A further assay has as its target T1, PSPC1 (Homo sapiens, UniProt Q8WXF1).
T1 sequence: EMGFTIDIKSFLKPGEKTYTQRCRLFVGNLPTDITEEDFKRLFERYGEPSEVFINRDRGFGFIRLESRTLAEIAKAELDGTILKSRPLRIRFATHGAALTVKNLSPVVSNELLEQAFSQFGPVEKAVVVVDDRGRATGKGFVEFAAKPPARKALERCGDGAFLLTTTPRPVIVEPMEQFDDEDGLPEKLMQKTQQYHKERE

The target of another assay is T2, TDRD10 (Homo sapiens, UniProt Q5VZ19).
T2 sequence: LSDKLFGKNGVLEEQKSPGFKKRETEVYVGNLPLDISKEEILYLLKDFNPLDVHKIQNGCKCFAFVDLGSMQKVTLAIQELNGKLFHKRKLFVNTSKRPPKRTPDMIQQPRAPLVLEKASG

The target of the next assay is T3, MASK-BP3 (Homo sapiens, UniProt Q8IWZ3).
T3 sequence: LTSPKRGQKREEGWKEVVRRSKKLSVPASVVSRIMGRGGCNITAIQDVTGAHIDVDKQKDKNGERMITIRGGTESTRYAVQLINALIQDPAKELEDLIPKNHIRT

In another assay the target is T4, TRA2A (Homo sapiens, UniProt Q13595).
T4 sequence: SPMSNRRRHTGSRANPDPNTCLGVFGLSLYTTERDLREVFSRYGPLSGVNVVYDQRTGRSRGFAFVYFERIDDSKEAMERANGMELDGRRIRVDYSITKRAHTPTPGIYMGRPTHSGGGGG

The target in the next assay is T5, SFRS7 (Homo sapiens, UniProt Q16629).
T5 sequence: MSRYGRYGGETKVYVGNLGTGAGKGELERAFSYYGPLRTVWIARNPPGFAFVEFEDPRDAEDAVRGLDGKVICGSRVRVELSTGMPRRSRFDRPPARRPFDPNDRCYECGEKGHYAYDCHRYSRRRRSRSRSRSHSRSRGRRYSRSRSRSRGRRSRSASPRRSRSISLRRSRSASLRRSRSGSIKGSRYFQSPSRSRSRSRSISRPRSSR

Chain of SRRP35 (Q8WXF0 1-120): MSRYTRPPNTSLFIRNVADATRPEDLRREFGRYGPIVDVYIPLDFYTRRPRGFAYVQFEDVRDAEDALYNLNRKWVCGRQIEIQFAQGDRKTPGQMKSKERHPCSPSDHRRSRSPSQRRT
Chain of ROD1(3-4) (O95758 340-552): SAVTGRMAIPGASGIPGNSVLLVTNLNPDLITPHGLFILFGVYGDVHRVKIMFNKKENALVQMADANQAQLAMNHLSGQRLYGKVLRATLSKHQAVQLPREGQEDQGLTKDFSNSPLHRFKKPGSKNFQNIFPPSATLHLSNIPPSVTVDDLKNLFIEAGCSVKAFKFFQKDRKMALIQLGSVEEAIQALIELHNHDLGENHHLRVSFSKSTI
Chain of RDBP (P18615 240-355): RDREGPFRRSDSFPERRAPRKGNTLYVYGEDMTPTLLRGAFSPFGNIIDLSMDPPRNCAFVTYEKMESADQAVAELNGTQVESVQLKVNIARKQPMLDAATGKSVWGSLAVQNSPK
Chain of RBMXL3 (Q8N7X1 1-110): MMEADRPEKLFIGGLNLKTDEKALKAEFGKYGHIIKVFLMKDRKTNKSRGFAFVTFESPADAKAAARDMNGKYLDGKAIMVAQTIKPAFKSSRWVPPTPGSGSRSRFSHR
Chain of snRNP 70 (P08621 80-205): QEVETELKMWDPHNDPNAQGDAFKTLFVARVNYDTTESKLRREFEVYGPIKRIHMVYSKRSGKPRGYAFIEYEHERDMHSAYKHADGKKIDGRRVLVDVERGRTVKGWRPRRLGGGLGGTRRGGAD

As for UGAGGUAGUAGGUUGUGUGGUU, the binding signal in the assay with RBMXL3 was 1280 ± 38.3 fluorescence intensity; in the assay with ROD1(3-4), 569 ± 20.9 fluorescence intensity; with PSPC1 it was 84.7 ± 9.68 fluorescence intensity; with TDRD10, 210 ± 41.3 fluorescence intensity; with MASK-BP3, 131 ± 1.63 fluorescence intensity; in the assay with TRA2A it was 341 ± 41.5 fluorescence intensity. The binding signal with SFRS7 is 1968 ± 10.4 fluorescence intensity; with snRNP 70, 1170 ± 58.7 fluorescence intensity; with SRRP35, 643.6 ± 5.9 fluorescence intensity; in the assay with RDBP, 78.9 ± 4.14 fluorescence intensity.

On to UGAGGUAGUAGGUUGUAUGGUU, for which the binding signal with RBMXL3 was 1320 ± 44.2 fluorescence intensity; with ROD1(3-4) it was 385 ± 82.6 fluorescence intensity; with PSPC1, 26.1 ± 0.75 fluorescence intensity; with TDRD10, 161 ± 58.1 fluorescence intensity; with MASK-BP3 it was 71.6 ± 1.19 fluorescence intensity; in the assay with TRA2A, 311 ± 4.77 fluorescence intensity. Besides, the binding signal with SFRS7 is 2173 ± 16.3 fluorescence intensity; with snRNP 70, 1010 ± 40.3 fluorescence intensity; in the assay with SRRP35, 570 ± 27.1 fluorescence intensity; in the assay with RDBP it was 52.2 ± 3.22 fluorescence intensity.

Regarding CAGUGCAAUGAUGAAAGGGCAU, the binding signal in the assay with RBMXL3 was determined as 1130 ± 24.3 fluorescence intensity; with ROD1(3-4) it was 241 ± 7.52 fluorescence intensity; in the assay with TDRD10 it was 33.1 ± 2.64 fluorescence intensity; with MASK-BP3, 42.16 ± 0.219 fluorescence intensity; in the assay with TRA2A it was 126 ± 1.75 fluorescence intensity; in the assay with SFRS7, 2185 ± 2.91 fluorescence intensity. Moreover, the figures for the binding signal with snRNP 70, with SRRP35 and in the assay with RDBP were 453 ± 34.9 fluorescence intensity, 882 ± 24.2 fluorescence intensity and 43.1 ± 3.73 fluorescence intensity, respectively.

UAGCUUAUCAGACUGAUGUUGA: the binding signal with RBMXL3 came out at 308 ± 16.9 fluorescence intensity; with ROD1(3-4) it was 94.4 ± 48.7 fluorescence intensity; with SFRS7, 1190 ± 28.1 fluorescence intensity; in the assay with snRNP 70 it was 44 ± 10.4 fluorescence intensity; in the assay with SRRP35, 54.02 ± 0.29 fluorescence intensity; with RDBP, 20.3 ± 0.262 fluorescence intensity.

As for AGAGGUAGUAGGUUGCAUAGUU, the binding signal with RBMXL3 is 1850 ± 54 fluorescence intensity; in the assay with ROD1(3-4), 331 ± 55.6 fluorescence intensity; with PSPC1, 38.8 ± 3.2 fluorescence intensity; in the assay with TDRD10, 85.7 ± 8.76 fluorescence intensity; with MASK-BP3 it was 50.1 ± 3.32 fluorescence intensity; with TRA2A, 230 ± 12.5 fluorescence intensity. Moreover, the binding signal in the assay with SFRS7 was 2902 ± 20.8 fluorescence intensity; in the assay with snRNP 70, 899.9 ± 8.8 fluorescence intensity; with SRRP35 it was 735 ± 23.2 fluorescence intensity; with RDBP it was 47.7 ± 4.8 fluorescence intensity.

In the case of UGAGGUAGUAGGUUGUAUAGUU, the binding signal was determined as 500 ± 52.7 fluorescence intensity with RBMXL3; 92.7 ± 10.2 fluorescence intensity with ROD1(3-4); 26.2 ± 1.21 fluorescence intensity with MASK-BP3; 25 ± 0.552 fluorescence intensity with TRA2A; 896.5 ± 2.67 fluorescence intensity with SFRS7; 179 ± 52.5 fluorescence intensity with snRNP 70. Further, the binding signal came to 206 ± 15.3 fluorescence intensity in the assay with SRRP35 and 25 ± 1.67 fluorescence intensity with RDBP.
